Measurements reported in PubChem BioAssay (NCATS).
Inconclusive results are not listed. Activity calls are given as the source filed them. Unless noted, calls follow the shape of the full dose curve.

Key:
[1] = qHTS drug screen for cell cycle checkpoint inhibitors in PARPi-resistant BRCA-mutant ovarian cancer cell lines. (AID 1963452); conditions: PEO1/OlaR viability, CellTiter-Glo luminescence, 96 h; for Z-AUC: stronger effect = lower value; also: potency is read from the fitted curve at half-maximal effect
Method in brief: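 PEO1, PEO4 and PEO1/OlaR ovarian cancer cells, 600 per well, exposed 96 h at 37C to a dilution series. Viability read by CellTiter-Glo luminescence, normalized to DMSO and empty wells; activity summarized as Z-AUC.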

[2] = Dual reporter qHTS for antagonist of Pregnane X Receptor (hPXR) against the NCATS DSHEA and TCM libraries: Fluorescence Readout (AID 1920061; active = well fitted curve in the direction sought with a large enough effect; an effect the other way counts as inactive or inconclusive; also: 0% is about no effect); conditions: PXR dual reporter cells, antagonist mode; series mostly up to 40 µM
Method in brief: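 In antagonist mode, 2 uM rifampicin was added to hPXR-Luc HepG2 cells alongside test substances, incubated 24 h at 37 C; luminescence gave reporter activity, and CellTiter-Fluor fluorescence (405/540 nm) gave viability.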

[3] = qHTS for identification of novel therapeutic agents for treatment of microphthalmiaassociated transcription factor (MiT) renal cell carcinoma (RCC) (AID 1963991); conditions: CellTiter-Glo, 48 h, stronger effect = lower value
Method in brief: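 Curves over 11 concentrations were fitted to CellTiter-Glo luminescence, scaled between empty wells (0%) and DMSO (100%) viability. Cells were UOK109, UOK124 and UOK145 TFE3-fusion RCC lines at 500/well, exposed 48 hours at 37 C.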

[4] = qHTS profiling for inhibitors of Plasmodium falciparum proliferation (AID 504749; active = well fitted curve in the direction sought with a large enough effect; an effect the other way counts as inactive or inconclusive;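 also: 0% = DMSO vehicle and full inhibition = artemisinin control; nearly all actives have a fitted effect of over 60% in size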); conditions: P. falciparum in erythrocytes, SYBR Green DNA, 72 h, at 28.7 µM (top of the series)
Method in brief: (§1)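 P. falciparum-infected erythrocytes (0.3% parasitemia, 2.5% hematocrit) incubated with compound 72 h at 37 C, 5% CO2. Parasite DNA detected by SYBR Green after lysis, overnight at room temperature; normalised to 0.29 uM artemisinin and DMSO.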

3D7 = test: as above; conditions: P. falciparum in erythrocytes, SYBR Green DNA, 72 h; series mostly up to 28.7 µM
Method in brief: as §1

AA1029 = test: as above; conditions: P. falciparum in erythrocytes, SYBR Green DNA, 72 h; series mostly up to 28.7 µM
Method in brief: as §1

AS120 = test: as above; conditions: P. falciparum in erythrocytes, SYBR Green DNA, 72 h; series mostly up to 28.7 µM
Method in brief: as §1

ATS189 = test: as above; conditions: P. falciparum in erythrocytes, SYBR Green DNA, 72 h; series mostly up to 28.7 µM
Method in brief: as §1

ATS95 = test: as above; conditions: P. falciparum in erythrocytes, SYBR Green DNA, 72 h; series mostly up to 28.7 µM
Method in brief: as §1

[5] = measured here: PEO1 parental Z-AUC
[6] = TFE3-RCC UOK109 viability, measured here: UOK109 Z-AUC
[7] = TFE3-RCC viability, measured here: UOK124 Z-AUC
[8] = TFE3-RCC viability, measured here: UOK145 Z-AUC

## N#Cc1ccc(Oc2ccc3c(c2)COB3O)cc1
[1]
  Z-AUC: 0.18 (inactive)
[1]; [5]
  Z-AUC: 0.583
[1]; measured here: PEO4 Z-AUC
  Z-AUC: 0.594

## Nc1ncnc2c1ncn2[C@@H]1O[C@H](CO)[C@@H](O)[C@@H]1O
[1]
  Z-AUC: 1.52 (inactive)
[1]; [5]
  Z-AUC: 0.934
[1]; measured here: PEO4 Z-AUC
  Z-AUC: 0.856

## Cc1cc2nc3c(=O)[nH]c(=O)nc-3n(CC(O)C(O)C(O)CO)c2cc1C (stereo not drawn)
[2]
  outcome: inactive
[1]
  Z-AUC: -0.035 (inactive)
[1]; [5]
  Z-AUC: 0.9
[1]; measured here: PEO4 Z-AUC
  Z-AUC: 1
[3]; [6]
  z-score: 1.42
[3]; [7]
  z-score: 0.421
[3]; [8]
  z-score: 0.538
[4]; parasite line A
  activity, negative = inhibition: -17.3% (inactive)
[4]; parasite line B
  activity, negative = inhibition: -10.6% (inactive)
3D7
  Potency: inactive
AA1029
  Potency: inactive
AS120
  Potency: inactive
ATS189
  Potency: inactive
ATS95
  Potency: inactive

## Cc1csc(-c2nnc(Nc3ccc(Oc4ncccc4-c4ccnc(N)n4)cc3)c3ccccc23)c1
[1]
  Z-AUC: -0.397 (inactive)
[1]; [5]
  Z-AUC: -0.785
[1]; measured here: PEO4 Z-AUC
  Z-AUC: -1.53

## CC1=C(CC(=O)O)c2cc(F)ccc2C1=Cc1ccc(S(C)=O)cc1 (stereo not drawn)
[1]
  Z-AUC: -0.123 (inactive)
[1]; [5]
  Z-AUC: 0.811
[1]; measured here: PEO4 Z-AUC
  Z-AUC: 0.523

## O=C1CCCC(=O)C1C(=O)c1ccc(C(F)(F)F)cc1[N+](=O)[O-]
[1]
  Z-AUC: 0.835 (inactive)
[1]; [5]
  Z-AUC: 1.44
[1]; measured here: PEO4 Z-AUC
  Z-AUC: 0.656

## Cc1nn(Cc2ccccc2Cl)c(C)c1CN(C)CC(O)COc1ccc(Cl)cc1 (stereo not drawn)
[1]
  Z-AUC: 0.675 (inactive)
[1]; [5]
  Z-AUC: 0.673
[1]; measured here: PEO4 Z-AUC
  Z-AUC: 0.908

## C[C@@]1(C(=O)Nc2ccc(F)nc2)CCCN1c1nc(Nc2cc(C3CC3)[nH]n2)c2cccn2n1
[1]
  Z-AUC: 0.31 (inactive)
[1]; [5]
  Z-AUC: 0.238
[1]; measured here: PEO4 Z-AUC
  Z-AUC: -0.135

## CC1CNc2c(cccc2S(=O)(=O)N[C@@H](CCCN=C(N)N)C(=O)N2CC[C@@H](C)C[C@@H]2C(=O)O)C1 (stereo partly drawn)
[1]
  Z-AUC: 1.14 (inactive)
[1]; [5]
  Z-AUC: 0.686
[1]; measured here: PEO4 Z-AUC
  Z-AUC: 1.06

## CCN1CCN(c2ccc(Nc3cc(N(C)C(=O)Nc4c(Cl)c(OC)cc(OC)c4Cl)ncn3)cc2)CC1
[1]
  Z-AUC: 0.0169 (inactive)
[1]; [5]
  Z-AUC: -0.00584
[1]; measured here: PEO4 Z-AUC
  Z-AUC: 0.0335

## COc1c(C)cnc(Cn2cnc3c(Cl)nc(N)nc32)c1C
[1]
  Z-AUC: -0.301 (inactive)
[1]; [5]
  Z-AUC: -0.874
[1]; measured here: PEO4 Z-AUC
  Z-AUC: -0.434

## CCNC(=O)c1noc(-c2cc(C(C)C)c(O)cc2O)c1-c1ccc(CN2CCOCC2)cc1
[1]
  Potency: 24.5 nM (active)
[1]; [5]
  Z-AUC: -1.81
[1]; measured here: PEO4 Z-AUC
  Z-AUC: -1.08

## NC(=O)c1noc([C@H](CCCC2CCCCC2)CC(=O)NO)n1
[1]
  Z-AUC: 1.33 (inactive)
[1]; [5]
  Z-AUC: 0.607
[1]; measured here: PEO4 Z-AUC
  Z-AUC: 0.522

## COc1cc2nccc(Oc3ccc(NC(=O)Nc4cc(C)on4)c(Cl)c3)c2cc1OC
[1]
  Z-AUC: -0.11 (inactive)
[1]; [5]
  Z-AUC: 0.0474
[1]; measured here: PEO4 Z-AUC
  Z-AUC: 0.0316

## CC(=O)NCCC(=O)N[C@@H](CCC(N)=O)C(=O)N[C@@H](CO)C(=O)N[C@@H](CCC(N)=O)C(=O)N[C@@H](CCC(N)=O)C(=O)N[C@H](C(=O)N[C@@H](Cc1ccccc1)C(=O)N[C@]1(C)CCCCCCC=CCCC[C@@](C)(C(=O)N[C@@H](CCC(N)=O)C(=O)N[C@@H](CC(N)=O)C(N)=O)NC(=O)[C@H](CC(C)C)NC(=O)[C@H](CC(C)C)NC(=O)[C@@H](CCCNC(=N)N)NC(=O)[C@H](Cc2c[nH]c3ccccc23)NC(=O)[C@H](CC(C)C)NC(=O)[C@H](CC(N)=O)NC1=O)[C@H](C)O
[1]
  Z-AUC: -0.975 (inactive)
[1]; [5]
  Z-AUC: -0.536
[1]; measured here: PEO4 Z-AUC
  Z-AUC: -0.428

## CNC(=O)c1ccc2c(C(=Nc3cccc(CN(C)C)c3)c3ccccc3)c(O)[nH]c2c1
[1]
  Z-AUC: -0.0393 (inactive)
[1]; [5]
  Z-AUC: 0.42
[1]; measured here: PEO4 Z-AUC
  Z-AUC: 0.638

## CC(C)(CO)[C@@H](O)C(=O)NCCC(=O)O
[2]
  outcome: inactive
[1]
  Z-AUC: -0.0324 (inactive)
[1]; [5]
  Z-AUC: 0.0769
[1]; measured here: PEO4 Z-AUC
  Z-AUC: 0.104
[3]; [6]
  z-score: 1.12
[3]; [7]
  z-score: 0.429
[3]; [8]
  z-score: -0.0311

## C[C@]12CC[C@@H]3c4ccc(O)cc4CC[C@H]3[C@H]1[C@@H](O)[C@@H](O)[C@H]2O
[1]
  Z-AUC: 1 (inactive)
[1]; [5]
  Z-AUC: 0.841
[1]; measured here: PEO4 Z-AUC
  Z-AUC: 0.542

## Nc1ncnc2c1c(-c1cccc(OCc3ccccc3)c1)cn2C1CC(CN2CCC2)C1 (stereo not drawn)
[1]
  Z-AUC: -0.485 (inactive)
[1]; [5]
  Z-AUC: -0.126
[1]; measured here: PEO4 Z-AUC
  Z-AUC: -0.746

## Cc1ccc(S(=O)(=O)Nc2nc3ccccc3nc2Nc2ccc3nsnc3c2)cc1
[1]
  Z-AUC: -0.8 (inactive)
[1]; [5]
  Z-AUC: -0.564
[1]; measured here: PEO4 Z-AUC
  Z-AUC: -0.705

## Cc1nc(C(=O)NCC(=O)O)c(O)c2ccc(Oc3ccccc3)cc12
[1]
  Z-AUC: 1.39 (inactive)
[1]; [5]
  Z-AUC: 0.88
[1]; measured here: PEO4 Z-AUC
  Z-AUC: 0.853

## Cc1c(C(=O)Nc2ccc(N3C[C@@H](C)O[C@@H](C)C3)nc2)cccc1-c1ccc(OC(F)(F)F)cc1
[1]
  Z-AUC: 0.823 (inactive)
[1]; [5]
  Z-AUC: 1.06
[1]; measured here: PEO4 Z-AUC
  Z-AUC: 0.91

## Cc1cc(C(C)Nc2ccccc2)c2nc(N3CCOCC3)cc(=O)n2c1 (stereo not drawn)
[1]
  Z-AUC: 0.744 (inactive)
[1]; [5]
  Z-AUC: 1.25
[1]; measured here: PEO4 Z-AUC
  Z-AUC: 1.25

## COc1cc2ncnc(Nc3cc(Br)c(O)c(Br)c3)c2cc1OC
[1]
  Z-AUC: -1.45 (inactive)
[1]; [5]
  Z-AUC: -0.545
[1]; measured here: PEO4 Z-AUC
  Z-AUC: -1.13

## CCN1CCC(n2cc(CNc3cc(Cl)c4ncc(C#N)c(Nc5ccc(F)c(Cl)c5)c4c3)nn2)CC1
[1]
  Z-AUC: -1.28 (inactive)
[1]; [5]
  Z-AUC: -0.754
[1]; measured here: PEO4 Z-AUC
  Z-AUC: -1.71

## Cc1ccc(NC(=O)c2ccc(CN3CCN(C)CC3)cc2)cc1Nc1nc(-c2cccnc2)cs1
[1]
  Z-AUC: -0.78 (inactive)
[1]; [5]
  Z-AUC: -0.735
[1]; measured here: PEO4 Z-AUC
  Z-AUC: -0.741
